Assays:
Test in all cases: relative growth (AUC of 72 h growth curve relative to DMSO control, dAUC) (ratio); higher = more growth (less inhibition), active = hit call of the paper
Details in all cases: 20 µM;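 active = growth AUC significantly below the DMSO wells by Dunnett test; inactive = the rest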
[1] = system: Aeromonas 1 (Aeromonas sp. AE235)
Procedure, shortened: (§1)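 Growth was followed as A600, read hourly for 72 h on a plate reader after brief shaking. Isolates from Icelandic stream sediments and Silwood Park soil, and whole sediment communities, were first grown to carrying capacity in Luria–Bertani medium and then diluted 1:100 into 96-well plates with each chemical at 20 µM (1% DMSO). Relative growth (dAUC) is the spline-integrated area under the curve scaled to the mean of the DMSO controls, and the values are averages of three biological replicates.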

[2] = system: Aeromonas 2 (Aeromonas sobria)
Procedure, shortened: as §1

[3] = system: Aeromonas 3 (Aeromonas popoffii)
Procedure, shortened: as §1

[4] = system: Argrobacterium 1 (Agrobacterium sp.)
Procedure, shortened: as §1

[5] = system: Arthrobacter 1 (Arthrobacter humicola)
Procedure, shortened: as §1

[6] = system: Arthrobacter 2 (Arthrobacter humicola)
Procedure, shortened: as §1

[7] = system: Arthrobacter 3 (Arthrobacter sp.)
Procedure, shortened: as §1

[8] = system: Community 10
Procedure, shortened: as §1

[9] = system: Community 4
Procedure, shortened: as §1

[10] = system: Community 6
Procedure, shortened: as §1

Measured: relative growth

CC(C)CC(C)c1sccc1NC(=O)c1cn(C)nc1C(F)(F)F (stereo not given)
inactive: [1] 0.935 | [2] 0.946 | [3] 0.994 | [4] 0.855 | [5] 0.87 | [6] 0.885 | [7] 0.936 | [8] 0.715 | [9] 0.78 | [10] 0.806

CC1(C)C(C(=O)OC(C#N)c2cccc(Oc3ccccc3)c2)C1(C)C (stereo not given)
inactive: [1] 0.986 | [2] 0.989 | [3] 1.08 | [4] 1.09 | [5] 1.1 | [6] 0.685 | [7] 0.704 | [9] 1 | [10] 1.03

COC(=O)NC(=S)Nc1ccccc1NC(=S)NC(=O)OC
inactive: [1] 0.978 | [2] 0.978 | [3] 0.998 | [4] 1.02 | [5] 0.923 | [6] 0.973 | [7] 1.07 | [9] 0.943 | [10] 0.97

CCOCN(C(=O)CCl)c1c(C)cccc1CC
inactive: [1] 0.953 | [2] 0.938 | [3] 0.964 | [4] 1.02 | [5] 0.999 | [6] 0.858 | [7] 1.02 | [9] 0.952 | [10] 0.921

CCCCCCCCCCCCNC(=N)N
inactive: [1] 0.94 | [2] 0.928 | [3] 0.97
active: [4] 0.233 | [5] 0.0065 | [6] 0.00389 | [7] 0.0063 | [9] 0.501 | [10] 0.407

CON(C)C(=O)Nc1ccc(Cl)c(Cl)c1
active: [6] 0.595
inactive: [1] 0.924 | [2] 0.996 | [3] 0.996 | [4] 0.869 | [5] 0.952 | [7] 0.929 | [9] 0.943 | [10] 0.995

COP(N)(=O)SC (stereo not given)
active: [6] 0.0085 | [7] 0.137 | [10] 0.626
inactive: [1] 0.996 | [2] 1 | [3] 0.972 | [4] 1.14 | [5] 0.92 | [9] 0.808

CCCCc1c(C)nc(NCC)nc1OS(=O)(=O)N(C)C
inactive: [1] 0.942 | [2] 0.942 | [3] 1.04 | [4] 1.03 | [5] 0.911 | [6] 0.863 | [7] 0.926 | [9] 0.948 | [10] 0.944

Oc1ccccc1-c1ccccc1
inactive: [1] 1.01 | [2] 0.967 | [3] 1.01 | [4] 0.914 | [5] 0.929 | [6] 0.866 | [7] 0.964 | [9] 0.851 | [10] 0.973

CC(C)OC(=O)Nc1cccc(Cl)c1
inactive: [1] 0.932 | [2] 0.969 | [3] 1.05 | [4] 0.93 | [5] 0.95 | [6] 1 | [7] 0.964 | [9] 1.11 | [10] 1.13

COc1ccc(-c2ccccc2)cc1NNC(=O)OC(C)C
inactive: [1] 0.954 | [2] 0.947 | [3] 1.02 | [4] 0.937 | [5] 0.913 | [6] 0.87 | [7] 0.932 | [9] 0.882 | [10] 0.886

— the supplement of paper PMC12067926
